Compound activity from PubChem BioAssay.
IEC-6 tox: cytotoxicity in IEC-6 intestinal epithelial cells, primary screen, cytotoxicity control for KLF5 inhibitor project, cell-based, luminescence | 290,000 tested, 0.78% active | IEC-6 cytotoxicity, luminescence viability | AID 1825, 2009 | inhibition, % at 5 µM; in the data active means inhibition above about 22%;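 further: 0% = plate median of test compound wells and 100% = cytotoxic reference compound wells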
BaF3 tox: parental Ba/F3 cell viability inhibition, counter-screen for JAK2V617F inhibitor project, murine pro-B, CellTiter-Glo luminescence; CellTiter-Glo ATP luminescence; inhibition, % at 5.6 µM; AID 1486, 2009; 220,000 tested, 1.1% active;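 active means inhibition above a per-campaign cutoff, the mean inhibition of all tested compounds plus 3 SD, cut at about 27% in these data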;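 further: 0% = DMSO wells and 100% = JAK Inhibitor I control wells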
APP 5UTR inh: inhibitors of APP translation via 5'UTR reporter, primary screen, APP 5'UTR luciferase, SH-SY5Y cells; SH-SY5Y APP 5'UTR-luciferase reporter, luminescence; inhibition, % at 2 µM; 190,000 tested, 0.82% active; AID 1285, 2008;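 active means inhibition above a set limit, derived from the sample mean plus 3 SD, cut at about 45% in these data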
KLF5 inh: KLF5 expression inhibitors, primary screen, DLD-1 cells, luminescence. DLD-1 KLF5 promoter-luciferase reporter. inhibition, % at 5 µM. 290,000 tested, 0.23% active;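 active means inhibition above a per-plate limit of that plate's mean compound inhibition plus 3 SD, cut at about 60% in these data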;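 further: 0% = DMSO wells and 100% = LY294002 at 200 µM; higher means less KLF5 promoter-driven luciferase light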
Ba/F3 V617F tox: reduced viability of JAK2V617F-dependent Ba/F3 cells, primary screen, JAK2V617F inhibitor project, cell-based, Ba/F3 EpoR-JAK2V617F, luminescence. inhibition, % at 5.6 µM. 220,000 tested, 1.1% active. ATP luminescence. AID 1446, 2008;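 active means inhibition above the campaign mean plus 3 SD over all tested compounds, cut at about 24% in these data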;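 further: cytokine-independent growth of Ba/F3 cells driven by EpoR plus mutant JAK2; 0% = DMSO-treated cells and 100% = JAK inhibitor I control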
aSyn 5UTR inh: MLPCN primary screen, SNCA 5' untranslated region. alpha-synuclein 5'UTR reporter, inhibitor activity. AID 1813, 2009. 300,000 tested, 0.82% active. inhibition, % (tested at 7.5 µM); in the data active means inhibition above about 60%;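 further: H4 neuroglioblastoma cells stably carrying SNCA 5'UTR luciferase fusion; 0% = DMSO wells and 100% = positive control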
* = called active by the depositor; / = no result given. In the library only some 2.2% were active in any assay of this set; here they are far more common.

SMILES	IEC-6 tox	BaF3 tox	APP 5UTR inh	KLF5 inh	Ba/F3 V617F tox	aSyn 5UTR inh
COc1ccc(N(C(=O)Cc2cccs2)C(C(=O)NC2CCCC2)c2ccncc2)cc1OC (stereo not drawn)	2	/	/	2	/	-5
CCCNC(=O)COC(=O)c1ccccc1C(=O)c1ccc(Cl)c([N+](=O)[O-])c1	-12	4	33	-24	2	-31
C=CCNCc1ccc(C(=O)NCCCCCCC)cc1[N+](=O)[O-]	/	/	/	/	/	3
NC1=NC(c2ccccc2)N=C(Nc2ccccc2)N1 (stereo not drawn)	6	68*	/	-19	20	-12
Fc1ccc(-c2cn(-c3ccccc3)c3[n+]2CCS3)cc1	0	60*	/	-7	55*	5
CC(C)N1CCc2c(sc(NC(=O)c3nc4ccccc4s3)c2C(N)=O)C1	9	4	-7	-3	4	-58
CCOC(=O)CN(C(=O)CSc1nnc(COc2ccc(OC)cc2)n1CC)c1ccccc1	0	-5	/	-21	2	-26
Cc1cccc(NS(=O)(=O)c2cnc[nH]2)c1	4	93*	4	-20	4	11
CC(=O)Nc1ccc(S(=O)(=O)Nc2nc3ccccc3nc2Nc2cccc(S(N)(=O)=O)c2)cc1	-2	0	/	-37	-2	23
O=C(NCCN1CCNC1=O)C1CCC(=O)N(Cc2cccc(C(F)(F)F)c2)C1 (stereo not drawn)	-4	/	/	-23	/	-3
CCOc1ccc(-c2cc(CCCC(=O)NCCCOC)no2)cc1	0	7	49*	-31	5	87*
Cc1ccc(C(=O)NNc2cc(N3CCCC3)nc(N3CCCC3)n2)cc1	-3	26	-1	-26	-2	74*
CC[n+]1c(/C=C2/C=C(C)CC(C)(C)C2)sc2ccc(OC)cc21	-8	59*	0	-26	64*	-11
O=C(Cn1c2[n+](c3ccc(C(F)(F)F)cc31)CCCCC2)c1cccc([N+](=O)[O-])c1	6	80*	4	-26	1	-12
O=C(c1ccc(Cl)cc1)C(Cn1cncn1)C(Sc1ccccc1)c1ccccc1 (stereo not drawn)	-2	2	51*	-28	-5	10
CCOc1ncccc1C(=O)NCCc1ccc(S(N)(=O)=O)cc1	-2	/	/	-9	/	9
CCOc1ccc(NC(=O)C2CSC(c3ccncc3)=N2)cc1 (stereo not drawn)	8	7	46*	18	2	-25
Nc1ccc(C(=O)N/N=C/c2cn(Cc3ccccc3F)c3ccccc23)cc1	12	/	/	-21	/	72*
C#CC[N+]1(CC#Cc2ccc(C)cc2)CCCCC1	-3	66*	1	-29	69*	-4
O=C(Nc1nnc(-c2cc(Cl)ccc2Cl)o1)c1ccco1	/	/	/	/	/	-41
Cc1ccccc1CNC(=O)CC1C(=O)NCCN1Cc1c(F)cccc1Cl (stereo not drawn)	8	-5	-2	1	-4	11
COc1ccc2c(c1OC)C(=O)N1C2SC[C@H]1C(=O)NC1CCCCC1 (stereo partly drawn)	-1	/	/	-14	/	16
COc1ccccc1NS(=O)(=O)c1cc(-c2cnc(C3CC3)o2)ccc1C	20	/	/	24	/	1
COc1ccc(OC)c(-c2cc(C(=O)N/N=C/c3ccc(F)cc3)c3ccccc3n2)c1	/	/	/	/	/	14
Cc1ccnc(NS(=O)(=O)c2ccc(NC(=O)COc3ccccc3)cc2)n1	-5	1	25	9	-4	68*
SMILES	IEC-6 tox	BaF3 tox	APP 5UTR inh	KLF5 inh	Ba/F3 V617F tox	aSyn 5UTR inh
Cc1ccc(/C(C#N)=C\c2ccc(N3CCOCC3)o2)cc1	2	36*	8	-41	2	-313
O=C(Nc1cccc(-c2cn3cccnc3n2)c1)c1ccc(Br)o1	4	6	54*	-24	4	-50
COCCNC(=O)CN1CCC(NC(=O)c2ccco2)CC1	-3	46*	-5	-23	1	13
COc1ccc2c(Cn3cnc4cc([N+](=O)[O-])ccc4c3=O)cc(=O)oc2c1	-1	0	/	1	-2	72*
CCN1CCN(CCCN(Cc2ccco2)C(=S)Nc2ccc(Cl)c(C)c2)CC1	5	28*	-8	-16	38*	1
CCc1cccc2c1Sc1ccccc1CC2N1CCNCC1 (stereo not drawn)	/	/	/	/	/	104*
CCOc1ccc(S(=O)(=O)N2CCC(C(=O)NCc3ccncc3)CC2)cc1	2	/	/	-24	/	-13
Cn1ccnc1C1CCCCN1Cc1nc(-c2ccc(Cl)cc2)no1 (stereo not drawn)	-3	5	-8	-2	-2	7
C=CCSc1nc2c(cnn2-c2ccccc2)c(=O)n1N	0	0	/	-150	2	74*
O=C(Nc1ccc2nc(-c3cccs3)[nH]c2c1)c1cccs1	-3	1	-30	-50	-3	-223
CN(C)c1nnnn1-c1ccc(Cl)cc1Cl	-2	3	-3	-7	4	-10
COc1ccc(/C=N/N(C)C2=NS(=O)(=O)c3ccccc32)cc1	6	/	/	-36	/	-1
CCOc1ccc(CCNC(=O)CSc2nn(-c3ccc(C)c(Cl)c3)c(=S)s2)cc1OCC	-4	7	3	-4	-3	13
CCN(CC(=O)NCc1cccs1)C(=O)/C=C/c1cccc(Br)c1	/	/	/	/	/	4
COc1ccc(OCC(O)Cn2c(N)nc3c2c(=O)[nH]c(=O)n3C)cc1 (stereo not drawn)	-1	0	/	5	0	9
COc1ccc(Cn2c(-c3ccc(OC)cc3)nc3ccccc32)cc1	-1	6	1	-16	4	-3
Cc1ccc(NC(=O)CN2C(=O)S/C(=C\C(=O)Nc3ccc(Cl)cc3)C2=O)cc1	4	73*	-11	27	5	-2
CNC[C@H](CC1CCCCC1)NC[C@H](Cc1ccccc1)NCCC12CC3CC(CC(C3)C1)C2	-6	/	/	-8	/	125*
CS(=O)(=O)N1CCCC(C(=O)NCCCN2CCC(Cc3ccccc3)CC2)C1 (stereo not drawn)	-4	96*	11	-18	-1	-2
Cc1ccnc(NC(=O)c2cc3ccccc3o2)c1	/	/	/	/	/	97*
Cc1cnc(NC(=O)C2COc3ccccc3O2)s1 (stereo not drawn)	-1	2	-144	-113	-7	71*
CCOC(=O)c1c(NC(=O)c2ccc(S(=O)(=O)N3CCOCC3)cc2)sc2c1CCN(C)C2	2	33*	-2	-14	-3	/
O=C(/C=C/c1cccc([N+](=O)[O-])c1)n1cnc2ccccc21	2	1	51*	-15	-1	-41
CCCc1nc2oc3c(NCCN(C)C)ncnc3c2c2c1CCCC2	4	-1	-10	11	-1	-30
